# Screening results: PubChem, several laboratories
# Hits are enriched below; roughly 4.6% of the tested compounds scored in any of these assays.
# ABHD5 PLIN5 PPI: blocks binding of human ABHD5 to perilipin-5; AID 602281; actives 0.78% (n = 360,000); Q00G26+Q8WTS1; inhibition, % at 4 µM; Split G. princeps luciferase complementation, luminescence, 4 h;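 active = inhibition above the mean inhibition across every tested compound plus 3 SD, cut at about 22% in these data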;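 note: 0% = DMSO only wells and the 100% control is not disclosed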
# Target sequence (Q00G26 whole entry, looked up): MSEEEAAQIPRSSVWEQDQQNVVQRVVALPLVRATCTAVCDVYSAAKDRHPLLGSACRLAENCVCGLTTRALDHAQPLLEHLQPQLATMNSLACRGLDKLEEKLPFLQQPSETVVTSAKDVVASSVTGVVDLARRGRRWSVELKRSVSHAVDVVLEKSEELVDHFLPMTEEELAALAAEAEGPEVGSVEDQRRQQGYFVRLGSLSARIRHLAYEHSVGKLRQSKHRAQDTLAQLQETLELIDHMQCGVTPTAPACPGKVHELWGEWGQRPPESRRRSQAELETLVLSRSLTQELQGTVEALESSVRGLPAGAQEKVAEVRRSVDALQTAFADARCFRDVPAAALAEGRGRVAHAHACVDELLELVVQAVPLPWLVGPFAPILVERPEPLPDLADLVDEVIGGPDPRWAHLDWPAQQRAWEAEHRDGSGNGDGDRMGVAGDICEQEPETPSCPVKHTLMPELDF
# Target sequence (Q8WTS1 whole entry, looked up): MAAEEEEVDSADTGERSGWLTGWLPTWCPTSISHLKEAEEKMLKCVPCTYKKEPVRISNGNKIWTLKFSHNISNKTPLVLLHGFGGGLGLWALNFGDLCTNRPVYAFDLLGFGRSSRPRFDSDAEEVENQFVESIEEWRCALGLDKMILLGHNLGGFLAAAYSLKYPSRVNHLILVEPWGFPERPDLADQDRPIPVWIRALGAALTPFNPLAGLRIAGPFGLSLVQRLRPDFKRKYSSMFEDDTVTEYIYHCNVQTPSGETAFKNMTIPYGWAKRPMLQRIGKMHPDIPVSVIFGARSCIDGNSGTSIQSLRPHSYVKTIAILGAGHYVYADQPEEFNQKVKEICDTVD
# Peg3 promoter: Peg3 promoter activity inhibition; HeLa PEG-Prom luciferase reporter, luminescence, overnight; inhibition, % at 20 µM; actives 1.7% (n = 360,000); AID 588405;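 active = inhibition of at least 50% at 20 µM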
# Mdm2 MdmX PPI: disrupts the human Mdm2-MdmX interaction; inhibition, % at 8 µM; O15151+Q00987; actives 3% (n = 330,000); SaOS-2 split-luciferase Mdm2/MdmX complementation, luminescence;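 active = inhibition of at least 50% at 8 µM in the primary screen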
# HIF-2a block: inhibitors of HIF-2a. actives 0.72% (n = 360,000). 786-0 RCC cells HIF-2a reporter, luciferase luminescence, overnight. inhibition, % at 18.8 µM;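 active = inhibition of the luminescence signal of 40% or more relative to plate controls, in a single-dose primary screen at 18.75 µM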
# CF NFkB inh: blocks PAF-induced NF-kB reporter in cystic fibrosis cells | KKLEB NF-kB-GFP reporter, GFP fluorescence overnight | inhibition, % at 5 µM | actives 0.86% (n = 360,000);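 active = at least 50% inhibition at 5 µM, scaled per plate between neutral and stimulator controls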;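 note: PAF is a Pseudomonas aeruginosa culture filtrate used as stimulus; plate controls were PAF-stimulated DMSO wells for no effect and unstimulated DMSO wells for full effect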
# KKLEB tox: reduces viability of KKLEB cystic fibrosis airway cells; activity change (cytotoxicity), % at 5 µM; actives 0.36% (n = 360,000); KKLEB CF airway cells viability, ATPlite luminescence, overnight; active compounds read low; cells stimulated with P. aeruginosa culture filtrate; AID 602141;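 active = corrected activity change at or below -50% at 5 µM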
# ABHD5-PLIN5 conf: ABHD5-PLIN5 interaction inhibition, confirmed. shares compounds with ABHD5 PLIN5 PPI. biochemical ABHD5-PLIN5 interaction, luminescence. inhibition, % at 4 µM. actives 67% (n = 2,200). AID 651612; in the data active = inhibition above about 23%;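 note: 0% = DMSO vehicle wells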
# HNF4 counter: HNF4 split-luciferase signal hit, counter-screen; shares compounds with ABHD5 PLIN5 PPI; HNF4 dimerization, luminescence, biochemical; inhibition, % at 4 µM; actives 77% (n = 2,200); AID 651674;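 active = mean inhibition across replicate wells exceeding the computed hit threshold, cut at about 13% in these data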;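 note: light from luciferase halves that rejoin when HNF4 fusion proteins dimerize; 0% = DMSO only wells and the 100% control is not given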
# * = called active by the depositor; · = not tested or not shown.
SMILES,ABHD5 PLIN5 PPI,Peg3 promoter,Mdm2 MdmX PPI,HIF-2a block,CF NFkB inh,KKLEB tox,ABHD5-PLIN5 conf,HNF4 counter
CC1CCC(C(=O)NNC(=O)c2cc(-c3ccco3)[nH]n2)CC1 (stereo not drawn),27*,11,2,10,-13,3,3,1
CC(=O)Nc1ccc(S(=O)(=O)Oc2cccc(/C=C3\SC(N)=NC3=O)c2)cc1,28*,2,17,6,-6,-8,35*,22*
O=C(CCc1nc2ccccc2c(=O)[nH]1)N1CCCc2ccccc21,-2,-14,15,-50,-14,24,·,·
Cn1nc([N+](=O)[O-])nc1Oc1ccccc1F,-4,17,-18,16,-15,21,·,·
CC(=O)c1cc2c(cc1NS(=O)(=O)c1ccccc1C)OCO2,·,·,-2,·,·,·,·,·
O=C(Nc1ccc(Cl)cc1)c1nc[nH]c1C(=O)Nc1ccccc1F,-9,-2,·,-2,12,-16,·,·
CSc1ccccc1NC(=S)NCc1ccc(Cl)cc1,-5,-165,-15,-216,10,-15,·,·
COc1ccc(NC(=O)c2cccc3c(-c4cnn(C)c4)coc23)cc1,-1,-67,·,-54,-13,7,·,·
Fc1ccccc1C1CC(c2ccco2)=Nc2ccccc2S1 (stereo not drawn),43*,-169,-17,-193,4,3,2,91*
COc1ccc(NC(=O)C2(C)CCCN(C(C)C)C2)cc1OC (stereo not drawn),7,-13,·,4,-22,3,·,·
N#C/C(=C\c1ccc(Sc2ccccc2)o1)c1nc2ccccc2[nH]1,12,-269,-84,-218,4,-20,·,·
Clc1nssc1=Nc1nncs1,73*,-10,-20,0,-3,5,64*,101*
Cc1ccc(-c2cc(C(=O)Nc3cc(C(=O)O)ccc3C)c3ccccc3n2)cc1,-1,-39,1,-39,3,-3,·,·
CC(OC(=O)CCCc1nc2ccccc2s1)C(=O)NC(N)=O (stereo not drawn),-2,-5,10,8,-15,12,·,·
CC1=C(C)CS(=O)N(c2ccc(S(N)(=O)=O)cc2)C1 (stereo not drawn),34*,10,15,26,-13,9,66*,89*
N#Cc1ccc(CNC(=O)N2CCOCC2)cc1,3,-5,23,-5,-13,·,·,·
CC1=NN(c2ccccc2)C(=O)/C1=C\C=C1/N(C)c2ccccc2C1(C)C,26*,3,26,3,-8,7,21,23*
O=C(Nc1cccc(C(F)(F)F)c1)/C(=C/c1ccco1)NC(=O)c1cccs1,30*,19,3,11,-5,-9,10,11
CC1=NN(C(=O)c2ccc(Cn3nc(C)cc3C)o2)C(O)(C(F)(F)F)C1 (stereo not drawn),58*,7,15,9,3,12,6,-2
Cc1ccc(/C=C2\C(=O)Nc3ccccc32)o1,24*,-68,7,-88,-51,15,8,40*
Cc1ccc(C=Nc2ccccc2C(N)=O)o1,1,-14,-60,9,9,-7,·,·
O=[N+]([O-])c1ccc(N2CCc3ccccc3C2)nc1,33*,-74,-10,-91,16,-29,16,20*
CC(=O)NCCC(=O)Nc1cc(S(=O)(=O)N2CCOCC2)ccc1N1CCCC1,-5,-9,3,18,-2,-6,·,·
CC1(C(=O)NCc2ccc(C(F)(F)F)cc2)CCN1Cc1ccc(-c2ccccc2)o1 (stereo not drawn),31*,10,·,12,2,-5,13,25*
COc1cc(C2/C(=C(\O)c3ccc4c(c3)OCCO4)C(=O)C(=O)N2Cc2ccco2)cc(OC)c1OC (stereo not drawn),29*,-4,3,2,-33,-2,3,5
SMILES,ABHD5 PLIN5 PPI,Peg3 promoter,Mdm2 MdmX PPI,HIF-2a block,CF NFkB inh,KKLEB tox,ABHD5-PLIN5 conf,HNF4 counter
C[C@@H](NC(=O)[C@@H]1CCCN1C(=O)[C@@H]1CCCN1C(=O)c1cccc2ccccc12)c1ccccc1,6,·,·,18,·,·,·,·
Cn1ccc2c(N3CCCCC3)cc3c(c21)C1CCC3O1 (stereo not drawn),1,-4,·,0,-12,4,·,·
COc1ccc(C(=O)N/N=C\c2coc3ccc(Cl)cc3c2=O)cc1,-2,-2,37,30,44,-11,·,·
CCN(CC)C(=O)N1CCN(C)CC1,38*,-13,-12,-33,-11,2,80*,37*
COc1ccc(NC(=O)C(c2ccc(C#N)cc2)n2c(=O)c(-c3ccco3)nc3ccccc32)cc1 (stereo not drawn),24*,·,·,-5,·,·,22*,1
CN1C(=O)C2(OCC(CO)([N+](=O)[O-])CO2)c2ccccc21 (stereo not drawn),4,-32,5,-42,2,0,·,·
N#C/C(=C\c1ccco1)C(=O)NCc1ccccc1,2,-19,6,18,-6,7,·,·
CCN(CC(=O)Nc1c(F)cccc1F)C(=O)CSCC(=O)Nc1ccc(OC)cc1,26*,-8,-14,6,-3,-1,3,-5
CC(NC(=O)/C(C#N)=C/c1ccc(C(=O)O)cc1)c1ccccc1 (stereo not drawn),24*,-8,0,8,-2,0,47*,30*
CC12CCC(=O)C=C1C(O)CC1C2CCC2(C)C1CCC2(O)C(=O)CO (stereo not drawn),9,3,·,17,3,-3,·,·
Cc1nn(C)cc1C(=O)Nc1ccc2c(c1)OCCO2,-9,-55,8,-43,-16,6,·,·
Cc1ccc([N+](=O)[O-])cc1N/C=C/C(=O)c1ccco1,-1,-126,20,-171,-30,8,·,·
Cc1ccc(CNC(=O)Cn2cnc3c(OCc4ccccc4)ncnc32)o1,-1,17,-10,-5,-6,-10,·,·
C=CCn1c(SCC(=O)NC2CCCC2)nc2scc(-c3ccco3)c2c1=O,43*,11,23,7,7,8,36*,86*
NC(c1ccccc1)c1csc(NC(=O)NCCc2ccccc2)n1 (stereo not drawn),-3,10,·,-2,-16,2,·,·
COc1ccc(C(=O)Nc2cccc(S(=O)(=O)NC3=NCCC3)c2)cc1OC,-8,6,5,7,16,0,·,·
